Data: PubChem BioAssay (NCATS)
Records with an inconclusive call do not appear. A call without a number means that no potency is given here. Active and inactive are the calls of the source. Unless noted, calls come from the whole dose curve; as a rule, active = well fitted curve in the direction sought with a large enough effect; inconclusive = small, poorly fitted or top-dose-only effect, or another doubt; inactive = no such curve, though single readings can be large; an effect the other way counts as inactive or inconclusive.

tested on: not listed separately; assay: High Content Imaging Cell-Based qHTS for Inhibitors of the mTORC1 Signaling Pathway in MEF Cells (AID 2667); details: series mostly up to 38.3 µM
Summary of the method: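 WT MEFs (Tsc2-/-, p53-/- re-expressing Tsc2), in DMEM + 10% FBS, were treated with compound for 24 h at 37 C. Cells were then fixed and stained for phospho-rpS6 Ser235/236 with propidium iodide as cell count. Values are % positive cells, with thresholds set against rapamycin-treated cells.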
Potency is the fitted concentration of half-maximal effect.

SMILES | Potency
CC(O)(CS(=O)(=O)c1ccc(F)cc1)C(=O)Nc1ccc(C#N)c(C(F)(F)F)c1 (centres undefined) | inactive
Cc1cc2c(C(C)C)c(O)c(O)c(C=O)c2c(O)c1-c1c(C)cc2c(C(C)C)c(O)c(O)c(C=O)c2c1O | 14.7 µM (active)
CC(=O)[C@H]1CC[C@H]2[C@@H]3CC[C@H]4C[C@](C)(O)CC[C@]4(C)[C@H]3CC[C@]12C | inactive
CC[C@@H](CO)NC(=O)[C@@H]1C=C2c3cccc4[nH]cc(c34)C[C@H]2N(C)C1 | inactive
CC(C)=CCOc1c2occc2cc2ccc(=O)oc12 | inactive
C[C@@H]1O[C@@H](O[C@H]2C[C@@H](O)[C@]3(CO)[C@H]4[C@H](O)C[C@]5(C)[C@@H](C6=CC(=O)OC6)CC[C@]5(O)[C@@H]4CC[C@]3(O)C2)[C@H](O)[C@H](O)[C@H]1O | inactive
CC[C@@H](CO)NC(=O)[C@@H]1C=C2c3cccc4c3c(cn4C)C[C@H]2N(C)C1 | inactive
COC[C@H]1OC(=O)c2coc3c2[C@@]1(C)C1=C(C3=O)C2CCC(=O)[C@@]2(C)C[C@H]1OC(C)=O (some centres undefined) | inactive
CN(C)C(=O)C(CCN1CCC(O)(c2ccc(Cl)cc2)CC1)(c1ccccc1)c1ccccc1 | 18.5 µM (active)
Cc1cccc(C)c1NC(=O)CN1CCCC1=O | inactive
CCCN1CCC[C@@H]2Cc3[nH]ncc3C[C@H]21 | inactive
COc1ccc(C(CN(C)C)C2(O)CCCCC2)cc1 (centres undefined) | inactive

tested on: not listed separately; assay: Cytometry Cell-Based qHTS for Inhibitors of the mTORC1 Signaling Pathway in MEF cells (AID 2668); details: mTORC1 pathway readout; series mostly up to 38.3 µM
Summary of the method: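 Read-out: phospho-rpS6 Ser235/236 immunofluorescence normalized to propidium iodide intensity, scored as % active cells against a rapamycin (7.5 nM) threshold. Cells: Tsc2-/-, p53-/- MEFs stably expressing WT Tsc2, compound-treated 24 hrs at 37 degree Celsius.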

SMILES | Potency
CC(O)(CS(=O)(=O)c1ccc(F)cc1)C(=O)Nc1ccc(C#N)c(C(F)(F)F)c1 (centres undefined) | inactive
CC(=O)[C@H]1CC[C@H]2[C@@H]3CC[C@H]4C[C@](C)(O)CC[C@]4(C)[C@H]3CC[C@]12C | inactive
CC[C@@H](CO)NC(=O)[C@@H]1C=C2c3cccc4[nH]cc(c34)C[C@H]2N(C)C1 | inactive
CC(C)=CCOc1c2occc2cc2ccc(=O)oc12 | inactive
C[C@@H]1O[C@@H](O[C@H]2C[C@@H](O)[C@]3(CO)[C@H]4[C@H](O)C[C@]5(C)[C@@H](C6=CC(=O)OC6)CC[C@]5(O)[C@@H]4CC[C@]3(O)C2)[C@H](O)[C@H](O)[C@H]1O | inactive
CC[C@@H](CO)NC(=O)[C@@H]1C=C2c3cccc4c3c(cn4C)C[C@H]2N(C)C1 | inactive
COC[C@H]1OC(=O)c2coc3c2[C@@]1(C)C1=C(C3=O)C2CCC(=O)[C@@]2(C)C[C@H]1OC(C)=O (some centres undefined) | inactive
CN(C)C(=O)C(CCN1CCC(O)(c2ccc(Cl)cc2)CC1)(c1ccccc1)c1ccccc1 | 13.1 µM (active)
Cc1cccc(C)c1NC(=O)CN1CCCC1=O | inactive
CCCN1CCC[C@@H]2Cc3[nH]ncc3C[C@H]21 | inactive
COc1ccc(C(CN(C)C)C2(O)CCCCC2)cc1 (centres undefined) | inactive

tested on: not listed separately; assay: Validation screen for inhibitors of Lassa infection (AID 463096; calls by dose curve); details: Lassa virus infection, cell-based; series mostly up to 46.1 µM

SMILES | Potency
Cn1cnc([N+](=O)[O-])c1Sc1ncnc2nc[nH]c12 | inactive
COc1cc2nc(N3CCN(C(=O)C4CCCO4)CC3)nc(N)c2cc1OC (centres undefined) | inactive
Cc1ccc(S(=O)(=O)NC(=O)NN2CCCCCC2)cc1 | inactive
O=C1CCc2cc(OCCCCc3nnnn3C3CCCCC3)ccc2N1 | inactive
CC(C)NCC(O)COc1cccc2[nH]ccc12 (centres undefined) | inactive
CN(C)CC/C=C1\c2ccccc2COc2ccccc21 | inactive
COc1ccc(Cc2nccc3cc(OC)c(OC)cc23)cc1OC | inactive
CC12CC3CC(C)(C1)CC(N)(C3)C2 | inactive
COC(=O)[C@H]1[C@H]2C[C@@H]3c4[nH]c5cc(OC)ccc5c4CCN3C[C@H]2C[C@@H](OC(=O)c2cc(OC)c(OC)c(OC)c2)[C@@H]1OC | 7.94 µM (active)
CC(COc1ccccc1)N(CCCl)Cc1ccccc1 (centres undefined) | inactive
CC(C)C(=O)Nc1ccc([N+](=O)[O-])c(C(F)(F)F)c1 | inactive
Nc1nc2c(ncn2COC(CO)CO)c(=O)[nH]1 | inactive
CN(C)CCOC(C)(c1ccccc1)c1ccccn1 (centres undefined) | inactive
CN(C)C(=O)C(CCN1CCC(O)(c2ccc(Cl)cc2)CC1)(c1ccccc1)c1ccccc1 | 12.6 µM (active)
CC[N+](CC)(CC)CC | inactive
COC(=O)C1=C(C)NC(C)=C(C(=O)OCCN(C)Cc2ccccc2)C1c1cccc([N+](=O)[O-])c1 (centres undefined) | inactive

target: Ubiquitin carboxyl-terminal hydrolase 2 (Homo sapiens) (UniProt O75604); assay: qHTS Validation Assay for Inhibitors of Ubiquitin-specific Protease USP2a Using CHOP2 as the Reporter (AID 463106); details: USP2a cleavage of CHOP2 reporter, enzymatic; series mostly up to 38.3 µM
Summary of the method: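 USP2 core (10 nM final) was preincubated with compound 30 min at RT in pH 8.0 Tris/CaCl2/beta-ME/CHAPS buffer. Ub-CHOP2 and reporter substrate (25 nM final each) were then added, with fluorescence (Ex 485/Em 531) read after 60 min. Data were normalized to NEM full inhibition and fitted to concentration-response curves.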

Sequence of Ubiquitin carboxyl-terminal hydrolase 2 (Homo sapiens) (O75604 whole entry, looked up): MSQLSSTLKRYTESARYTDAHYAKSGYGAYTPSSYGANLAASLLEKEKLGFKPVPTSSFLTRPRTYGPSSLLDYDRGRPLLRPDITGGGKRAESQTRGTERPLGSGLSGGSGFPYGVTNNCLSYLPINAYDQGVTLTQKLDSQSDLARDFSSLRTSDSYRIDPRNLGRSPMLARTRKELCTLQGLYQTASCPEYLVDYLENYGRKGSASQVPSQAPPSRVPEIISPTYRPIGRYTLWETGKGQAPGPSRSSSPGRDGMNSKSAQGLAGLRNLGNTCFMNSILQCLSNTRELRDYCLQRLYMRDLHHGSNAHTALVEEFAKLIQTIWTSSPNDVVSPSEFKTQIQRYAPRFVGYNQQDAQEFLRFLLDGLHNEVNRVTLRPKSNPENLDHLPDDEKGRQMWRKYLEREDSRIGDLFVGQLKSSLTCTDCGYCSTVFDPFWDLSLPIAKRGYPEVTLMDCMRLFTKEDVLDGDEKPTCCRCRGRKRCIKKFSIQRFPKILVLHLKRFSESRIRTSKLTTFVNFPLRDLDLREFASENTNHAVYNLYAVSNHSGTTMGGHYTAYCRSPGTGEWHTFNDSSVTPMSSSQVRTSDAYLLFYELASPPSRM

SMILES | Potency
CC(O)(CS(=O)(=O)c1ccc(F)cc1)C(=O)Nc1ccc(C#N)c(C(F)(F)F)c1 (centres undefined) | inactive
Cc1cc2c(C(C)C)c(O)c(O)c(C=O)c2c(O)c1-c1c(C)cc2c(C(C)C)c(O)c(O)c(C=O)c2c1O | 5.21 µM (active)
CC(=O)[C@H]1CC[C@H]2[C@@H]3CC[C@H]4C[C@](C)(O)CC[C@]4(C)[C@H]3CC[C@]12C | inactive
CC(C)=CCOc1c2occc2cc2ccc(=O)oc12 | inactive
C[C@@H]1O[C@@H](O[C@H]2C[C@@H](O)[C@]3(CO)[C@H]4[C@H](O)C[C@]5(C)[C@@H](C6=CC(=O)OC6)CC[C@]5(O)[C@@H]4CC[C@]3(O)C2)[C@H](O)[C@H](O)[C@H]1O | inactive
CC[C@@H](CO)NC(=O)[C@@H]1C=C2c3cccc4c3c(cn4C)C[C@H]2N(C)C1 | inactive
COC[C@H]1OC(=O)c2coc3c2[C@@]1(C)C1=C(C3=O)C2CCC(=O)[C@@]2(C)C[C@H]1OC(C)=O (some centres undefined) | inactive
Cc1cccc(C)c1NC(=O)CN1CCCC1=O | inactive
CCCN1CCC[C@@H]2Cc3[nH]ncc3C[C@H]21 | inactive
COc1ccc(C(CN(C)C)C2(O)CCCCC2)cc1 (centres undefined) | inactive
